Source: PubChem (several laboratories)
MEKK3 PB1 HTS = raises or lowers MEK5 binding to the human MEKK3 PB1 domain; bead-based flow cytometry, Alexa488-MEK5 binding to MEKK3; actives lie on both sides; 0 = blocked by unlabeled MEK5, 100 = vehicle; binding response (% of control), % at 10 µM; 290,000 tested, 1.4% active; AID 1529;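 active means binding response more than 3 SD above or below the average of its plate-row segment, actives on both sides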;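 further: Alexa488 bead fluorescence after subtracting the streptavidin-only scavenger bead signal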
Target sequence (Q99759 whole entry, looked up, the tested form may be a part): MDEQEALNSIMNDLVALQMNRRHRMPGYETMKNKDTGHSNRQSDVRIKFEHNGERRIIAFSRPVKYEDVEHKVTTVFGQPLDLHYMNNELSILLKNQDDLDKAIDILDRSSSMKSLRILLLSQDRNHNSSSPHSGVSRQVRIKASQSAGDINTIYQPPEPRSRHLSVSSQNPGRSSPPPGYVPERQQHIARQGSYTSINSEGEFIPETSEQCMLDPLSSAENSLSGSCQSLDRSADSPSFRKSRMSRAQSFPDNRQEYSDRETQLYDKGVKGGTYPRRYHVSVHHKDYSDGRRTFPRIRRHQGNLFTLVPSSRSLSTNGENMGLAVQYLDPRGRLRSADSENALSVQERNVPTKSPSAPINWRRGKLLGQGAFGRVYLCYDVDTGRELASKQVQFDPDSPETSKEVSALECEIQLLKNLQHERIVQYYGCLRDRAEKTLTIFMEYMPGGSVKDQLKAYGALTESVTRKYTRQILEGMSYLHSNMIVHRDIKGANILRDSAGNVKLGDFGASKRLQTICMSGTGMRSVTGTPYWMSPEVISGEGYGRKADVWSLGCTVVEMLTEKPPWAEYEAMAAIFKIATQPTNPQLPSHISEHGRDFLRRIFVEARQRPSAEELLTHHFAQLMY
Arbovirus anti = antivirals against arbovirus infection; inhibition, % at 10 µM; AID 1251; 200,000 tested, 0.37% active; arbovirus infection cell-based antiviral screen; in the data active means inhibition above about 30%
Pf gametocyte = P. falciparum stage V gametocyte viability inhibition. AID 743093. 150,000 tested, 0.065% active. inhibition, % at 10.9 µM. P. falciparum stage V gametocytes, ATP luminescence, 24 h;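 active means inhibition above the mean plus 3 SD of compounds within the control limits, set per campaign, cut at about 38% in these data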;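 further: 0% = DMSO wells and 100% = medium only without gametocytes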
MEKK2mut PB1 HTS = signal of MEK5 binding to mutant human MEKK2 PB1 domain | bead flow cytometry, Alexa488-MEK5 binding to MEKK2 mutant | percent response, % at 10 µM | 290,000 tested, 0.35% active; in the data active means percent response above about 24%, passing the limit was not always enough
MEKK2 WT-MEK5 = raises or lowers MEK5 binding to wildtype human MEKK2 PB1 domain. Q9Y2U5. bead flow cytometry, Alexa488-MEK5 binding to MEKK2 WT; actives lie on both sides. binding response (% of control), % at 10 µM. 290,000 tested, 1.1% active. AID 1531; in the data active means binding response below about 67% or above about 130%
MEKK2wt confirm = raises or lowers MEK5 binding to wildtype human MEKK2, retest. bead flow cytometry, Alexa488-MEK5 binding to MEKK2 WT; actives lie on both sides. binding response (% of control), % at 10 µM. shares compounds with MEKK3 PB1 HTS. AID 1892. 5,900 tested, 2.4% active; in the data active means binding response below about 16% or above about 210%; inactive means in between
MEKK2mut-MEK5 = signal of MEK5 binding to mutant human MEKK2, retest | shares compounds with MEKK3 PB1 HTS | bead flow cytometry, Alexa488-MEK5 binding to MEKK2 mutant | percent response, % at 10 µM | 5,900 tested, 2% active | AID 1893; in the data active means percent response mostly above about 71%, no sharp cut-off; inactive means mostly below about 38%;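 further: higher means compound restores mutant binding toward wildtype level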
MEKK3 confirm = MEKK3-MEK5 PB1 inhibition, single concentration confirmation; shares compounds with MEKK3 PB1 HTS; bead flow cytometry, Alexa488-MEK5 binding to MEKK3; active compounds read low; binding response (% of control), % at 10 µM; 5,900 tested, 1.8% active; AID 1894;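 active means binding response below 72% of control, or above a set upper limit, though filed actives all read lower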;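 further: 100% = DMSO only wells and 0% = binding blocked by excess unlabeled MEK5; lower values mean stronger disruption of MEK5 binding to MEKK3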
Numbers without * were called inactive; nt = no result given; [ ] = another dose, or the depositor's remark. Compounds with a hit are over-represented: about 2.4% of the library has one in this group of screens.

SMILES	MEKK3 PB1 HTS	Arbovirus anti	Pf gametocyte	MEKK2mut PB1 HTS	MEKK2 WT-MEK5	MEKK2wt confirm	MEKK2mut-MEK5	MEKK3 confirm
CC(C)Cn1c(O)c(/C=C2\C=NN=C2c2ccccc2)sc1=S	133.0*	-41.9	-18.0	0.0	100.0	102.0	4.0	103.0
CC(=O)OCC1=C(C(=O)O)N2C(=O)C(NC(=O)c3ccc(F)cc3)C2SC1 (centres undefined)	139.0*	15.9	-8.7	1.0	120.0	107.0	5.0	108.0
Cc1ccc(C(=O)NCCc2sc(C)nc2C)cc1	108.0	-2.6	0.6	29.0	118.0	nt	nt	nt
O=C1N=c2ccccc2=C1c1[nH]c(=S)[nH]c1O	66.0*[inhibitor]	3.1	-11.2	2.0	106.0	110.0	9.0	103.0
c1ccc(-c2cn3nc(-c4ccccc4)c(-c4ccccc4)nc3n2)cc1	107.0	-14.9	6.0	-5.0	63.0*[inhibitor]	61.0	-20.0	93.0
O=[N+]([O-])c1ccc(OCC(O)CN2CCN(c3ccccc3F)CC2)cc1 (centres undefined)	108.0	11.2	1.2	35.0	116.0	nt	nt	nt
Cc1cccc(NC(=S)NCCc2c[nH]c3ccccc23)c1	128.0*	14.5	nt	-1.0	101.0	107.0	6.0	104.0
COc1ccc2c(c1)c(CC(=O)Nc1ccc(C(C)=O)cc1)c(C)n2C(=O)c1ccc(Cl)cc1	47.0*[inhibitor]	18.3	-11.8	1.0	92.0	105.0	-3.0	101.0
CN(C)S(=O)(=O)c1ccc(C(=O)NC(=O)CSc2ccccc2)cc1	131.0*	-11.5	14.4	-1.0	102.0	100.0	1.0	105.0
N=c1c2c(-c3ccccc3)c(-c3ccccc3)n(Cc3ccco3)c2ncn1CCCn1ccnc1	103.0	-41.6	nt	2.0	111.0	nt	nt	nt
O=C(Nc1cccc(Cl)c1)c1cc(S(=O)(=O)NCCc2ccc(Cl)cc2)ccc1F	102.0	-34.6	16.5	1.0	110.0	nt	nt	nt
COc1ccc(C(O)c2ncc(C(F)(F)F)cc2Cl)cc1 (centres undefined)	99.0	nt	nt	1.0	102.0	nt	nt	nt
CC(C)(C)NC(=O)COC(=O)c1cc(S(=O)(=O)N2CCCCC2)ccc1N1CCOCC1	105.0	-8.6	-7.7	6.0	106.0	nt	nt	nt
Cn1c(=O)[nH]c(=O)c2c1nc(SCC(=O)O)n2CCCc1ccccc1	100.0	nt	nt	7.0	105.0	nt	nt	nt
COc1ccc(-n2nc3c(c2NC(=O)COc2ccccc2F)CS(=O)(=O)C3)cc1	105.0	nt	nt	9.0	110.0	nt	nt	nt
CC1=CC2=NC(=O)/C(=C\c3cccn3CCOc3ccccc3)C(=N)N2O1	132.0*	-4.0	nt	1.0	110.0	100.0	-4.0	104.0
C#CCOCCOCCOCCNc1nc(N2CCN(C(=O)C(Cc3ccc(O)cc3)n3cc(C(N)CC(C)C)nn3)CC2)nc(N2CCN(C(=O)C(Cc3cc4ccccc4[nH]3)n3cc(C(N)C(C)CC)nn3)CC2)n1 (centres undefined)	111.0	-5.4	nt	118.0*	239.0*	237.0*	89.0*	106.0
CCC(=O)NCCn1c(C)cc2ccccc21	99.0	6.2	nt	4.0	107.0	nt	nt	nt
Cc1cc(NS(=O)(=O)c2cccs2)no1	2.0*[inhibitor]	15.7	nt	-18.0	2.0*[inhibitor]	98.0	-1.0	98.0
CCN(C(=O)CSc1ncccc1C(=O)OC(C)C)c1cccc(C)c1	0.0*[inhibitor]	-22.6	nt	-26.0	-3.0*[inhibitor]	104.0	6.0	107.0
CCSc1nnc(-c2ccncc2)o1	96.0	3.7	-31.9	-2.0	90.0	nt	nt	nt
Cc1ccc(S(=O)(=O)N2CCOCC2)cc1C(=O)c1nccn1C	105.0	10.4	2.1	4.0	108.0	nt	nt	nt
COc1ccc(/C=N/NC(=O)CC2N=C(Cc3ccccc3)NNC2=O)cc1OC (centres undefined)	96.0	-7.7	-36.5	0.0	96.0	nt	nt	nt
CCN(CC(=O)Nc1ccc(NC(C)=O)cc1)C(=O)/C=C/c1cccs1	98.0	3.2	-13.2	9.0	104.0	nt	nt	nt
COc1ccc(NC(=O)CC2C(=O)N(c3ccccc3)C(=O)N2CCc2cccs2)cc1 (centres undefined)	149.0*	1.4	9.0	0.0	102.0	105.0	5.0	105.0
SMILES	MEKK3 PB1 HTS	Arbovirus anti	Pf gametocyte	MEKK2mut PB1 HTS	MEKK2 WT-MEK5	MEKK2wt confirm	MEKK2mut-MEK5	MEKK3 confirm
Cc1cc2oc(=O)cc(CN3CCCc4ccccc43)c2cc1C	105.0	8.3	nt	228.0*	nt	92.0	-13.0	100.0
COc1ccc(/C=C/C(=O)c2ccc3c(c2)OCCO3)cc1[N+](=O)[O-]	132.0*	11.6	nt	6.0	120.0	97.0	-3.0	97.0
CCOC(=O)Cc1nc(-c2ccccc2)n[nH]1	91.0	12.8	6.5	-3.0	1.0*[inhibitor]	95.0	-6.0	93.0
CCOC(=O)C(C(=O)OCC)c1c([N+](=O)[O-])c(=O)n2c3c(cccc13)CCC2	104.0	nt	nt	-3.0	104.0	nt	nt	nt
O=c1[nH]ccc2c(O)cccc12	96.0	nt	nt	nt	92.0	nt	nt	nt
Cc1ccc(CSc2nc3ccsc3c(=O)n2Cc2ccccn2)cc1	139.0*	-17.5	nt	1.0	101.0	100.0	-2.0	101.0
CC1(c2ccccc2)CC(C)(C)N2C(=O)/C(=C3\SC(=S)NC3=O)c3cccc1c32 (centres undefined)	147.0*	11.0	nt	-1.0	96.0	95.0	-3.0	95.0
CCOC(=O)c1cc2sccc2n1CC(=O)C(C)(C)C	101.0	6.7	-17.5	-8.0	97.0	nt	nt	nt
COc1ccc(-c2cc(-n3c(C(F)(F)F)nc4ccccc43)n(CCC#N)n2)cc1	82.0*[inhibitor]	2.9	nt	-7.0	86.0	98.0	-10.0	100.0
Cc1cnc(NC(=O)c2ccc(OCC3CCCO3)cc2)s1 (centres undefined)	103.0	2.0	-1.2	-13.0	92.0	nt	nt	nt
CN(C)CCCN(C(=O)c1cc2ccccc2oc1=O)c1nc2c(F)cccc2s1	103.0	5.0	nt	14.0	108.0	nt	nt	nt
CCCCc1c(C)nc2ccc(Br)cc2c1SCCC#N	101.0	-29.2	nt	21.0	106.0	nt	nt	nt
CCC(=O)NC(=S)Nc1ccc(OC)cc1OC	134.0*	-4.5	-1.9	0.0	110.0	95.0	1.0	94.0
O=C(COc1ccc(Cl)cc1Cl)Nc1ccccc1F	nt	nt	17.2	nt	nt	nt	nt	nt
Cc1cc(C(C)(C)C)cc(C)c1C(=O)O	89.0	nt	8.3	-17.0	87.0	nt	nt	nt
O=C(NCCc1c[nH]c2ccccc12)c1cnccn1	74.0*[inhibitor]	13.3	32.3	-3.0	76.0	105.0	3.0	101.0
CCCCCCCNC(=O)C1(CC2CC(c3cccc(Br)c3)=NO2)CCNCC1 (centres undefined)	107.0	nt	-22.6	23.0	191.0*	143.0	17.0	107.0
Cc1onc(C(=O)N2CCN(c3ccccc3F)CC2)c1-c1ccccc1Cl	130.0*	22.5	0.1	1.0	104.0	99.0	0.0	101.0
